# Cy5 interf NS3h: Cy5 fluorescence interference, HCV helicase counter-screen; 16,000 compounds, 6% hits; fluorescence interference ratio at 100 µM; Cy5-dT15 DNA with NS3h; actives lie on both sides; signal over control mean, under 1 quenches;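 active means compound fluorescence over control fluorescence at most 0.8, a quencher, or at least a set upper limit, an enhancer; inactive means ratio between 0.8 and the set upper limit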
# HCV NS3h FP: blocks HCV NS3 helicase binding to DNA; NS3h Cy5-dT15 DNA binding, fluorescence polarization; inhibition, % at 100 µM; 16,000 compounds, 1.6% hits; AID 687043;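 active means inhibition above the average over every tested compound plus 3 SD, cut at about 40% in these data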
# * hit, by the source's call. Shown are actives, neighbours in structure and some others; about 6.8% of the full set was active somewhere.
SMILES,Cy5 interf NS3h,HCV NS3h FP
Cc1ccc(CN2CCN(/N=C\c3cccc(F)c3)CC2)cc1,0.94,10
COc1cccc(NC(=O)COc2ccc(C)cc2C)c1,0.78*,13
O=C(CSc1nnnn1-c1ccccc1)Nc1ccc([N+](=O)[O-])cc1,0.92,-4
CC(CCC(=O)Nc1nc2ccccc2s1)CC(=O)Nc1nc2ccccc2s1 (stereo unspecified),0.98,7
O=C(N/N=C\c1ccc(O)c([N+](=O)[O-])c1)/C(=C\c1ccc2c(c1)OCO2)NC(=O)c1ccccc1,1,5
CCOc1c(Br)cc(/C=C(\C#N)c2nn(-c3ccccc3)c(N)c2C#N)cc1OC,0.98,4
COc1ccc(Cl)cc1N(CC(=O)NCC(C)C)S(=O)(=O)c1ccc(C)c([N+](=O)[O-])c1,0.71*,19
Cc1ccc2oc(-c3cccc(NC(=O)c4ccc(-c5ccc([N+](=O)[O-])cc5C)o4)c3C)nc2c1,1.1,6
COCCNC(=O)c1cnn2c1NC(c1ccc(OC)c(OC)c1)CC2C(F)(F)F (stereo unspecified),0.94,-10
COC(=O)c1cccc(-c2ccc(/C=C3/C(=O)NN(c4cccc(Cl)c4)C3=O)o2)c1,0.77*,12
CC1(C)CC(=O)C2=C(C1)c1c(ccc3ccccc13)NC2c1ccccc1F (stereo unspecified),0.75*,21
COc1ccccc1NC(=O)c1c(O)c2ccccc2[nH]c1=O,1.1,9
O=C(NCc1cccs1)c1cnn2c1NC(c1ccc(Br)cc1)CC2C(F)(F)F (stereo unspecified),0.49*,19
Cc1cccc(NC(=O)CSc2nsc(SCC(=O)Nc3cccc(C)c3)n2)c1,0.94,2
O=C1C(Nc2ccccc2)=CC(c2ccccc2F)N1c1ccccc1 (stereo unspecified),1,-6
CCOc1ccc(N2C(=O)NC(=O)/C(=C/c3cccc(OC)c3)C2=O)cc1,0.98,20
Cc1ccc(CNC(=O)C(=O)NCc2ccncc2)cc1,1,-4
CCOC(=O)c1ccc(-c2ccc(C(=O)Nc3cccc(-c4nc5ncccc5o4)c3C)o2)cc1,1,-5
CCOc1ccc(C2=Cc3cc(OC)c(OC)cc3S(=O)(=O)O2)cc1,0.88,7
COc1cc(/C=C2\C(=O)NC(=O)N(c3ccc(Cl)cc3)C2=O)cc(I)c1OC,1.1,10
CC(=O)NC(n1c(SCc2ccccc2)nc2ccccc21)C(Cl)(Cl)Cl (stereo unspecified),0.93,28
O=C(CSc1cc(Cl)ccc1Cl)Nc1cccc(Br)c1,0.93,7
O=C(/C=C/c1ccco1)Nc1cc(Cl)ccc1C(=O)O,0.9,63*
COc1ccc(N(CC(=O)NCCc2ccc(OC)c(OC)c2)S(=O)(=O)c2ccc(OC)c(OC)c2)cc1,1.2*,24
Cc1cc([N+](=O)[O-])ccc1-c1ccc(/C=C2/C(=O)NC(=S)N(c3ccc(Cl)cc3)C2=O)o1,1.2,6
SMILES,Cy5 interf NS3h,HCV NS3h FP
CCOC(=O)CNC(=O)c1ccc(OC)cc1,0.71*,4
COC(=O)CN1C(=O)/C(=C/c2cc(OC)ccc2OC)SC1=S,1,10
CC(Oc1ccc(Cl)cc1Cl)C(=O)NCCN(C)C (stereo unspecified),0.71*,4
C=C(C)c1cccc(C(C)(C)NC(=O)N2CCN(C/C=C/c3ccccc3)CC2)c1,0.65*,10
O=C(Nc1ccc(-c2nc3ccccc3s2)cc1)c1cc2ccccc2oc1=O,1.1,0
O=C(c1ccc(I)cc1)N1CCc2ccccc21,1.1,10
CN1CCN(c2ccc([N+](=O)[O-])c(NCc3ccc(Cl)cc3)c2)CC1,0.96,15
CC1CCCN(C(=O)c2ccc(Cl)cc2)C1 (stereo unspecified),1,2
CCc1ccc(/C=C2\C(=O)NN(c3ccccc3)C2=O)cc1,1,22
Cc1ccc(C2CC(C(F)(F)F)n3nc(C(=O)Nc4ccc(F)cc4F)cc3N2)cc1 (stereo unspecified),0.57*,2
COc1cc(OC)cc(C(=O)Nc2ccc(OC)c3ccccc23)c1,1,6
CCc1ccccc1N1C(=O)/C(=C/c2cc(C)n(C)c2C)C(=O)NC1=S,1.2*,10
O=c1oc(-c2cccc(F)c2)nc2ccc(Cc3ccc4nc(-c5cccc(F)c5)oc(=O)c4c3)cc12,0.77*,20
O=C(Cc1ccccc1)Nc1ccc(C(=O)Nc2nccs2)cc1,0.68*,21
Cc1ccc2[nH]c(O)c(N=NC(=O)COc3ccccc3)c2c1Br,0.86,11
Cc1ccc(C)c(NC(=O)c2ccc([N+](=O)[O-])cc2)c1,0.69*,8
Cc1ccc(C(=O)O/N=C(/N)c2ccc(Cl)cc2)cc1[N+](=O)[O-],0.96,-2
CCOc1ccc(C(=O)Nc2ccccc2C(=O)O)cc1,1.1,3
COc1cc(C(=O)NCc2ccc(C)cc2)c([N+](=O)[O-])cc1OC,0.69*,16
Nc1cc[n+](CC(=O)c2ccccc2)cc1,0.77*,-14
COC(=O)c1ccc(/C=C2\SC(=Nc3ccc(Br)cc3)NC2=O)cc1,0.99,9
O=c1cc(-c2ccccc2)c2cc(Cl)ccc2[nH]1,1.1,-13
O=C(O)c1ccc(C(=O)NCc2ccccc2)c(C(=O)O)c1,1,-8
Clc1ccccc1-c1nc(-c2cccnc2)no1,1.2*,-16
COc1cc(Br)c(-c2cc3c(ccc4ccccc43)oc2=O)cc1OC,0.95,-6
SMILES,Cy5 interf NS3h,HCV NS3h FP
COc1ccccc1NC(=O)/C(=C\c1cccs1)NC(=O)c1ccccc1,0.95,5
COc1cc(Br)c(C2C3=C(CC(C)(C)CC3=O)OC3=C2C(=O)CC(C)(C)C3)cc1OC,0.77*,9
O=[N+]([O-])c1ccc(/C=C(Cl)/C=N/n2cnnc2)cc1,1.1,9
O=C(Nc1ccc(Oc2ccccc2)cc1)C(F)(F)F,0.78*,14
Cc1ccc(-c2nc(Nc3ccccc3)s[n+]2CS(=O)(=O)c2ccccc2)cc1,0.87,-17
COC(C)(C)c1cc(-c2ccccc2)nc(N)n1,1.1,2
CCOC(=O)c1c(-c2ccc(C)cc2)csc1NC(=O)c1ccccc1F,1.1,7
CCOC(=O)c1ccc(NC(=O)Nc2nc(-c3ccccc3)cs2)cc1,1.1,10
Cc1csc(NC(=O)c2c(O)c3ccccc3[nH]c2=O)n1,1.2*,0
N#Cc1c(-c2ccco2)c2c([nH]c1=S)CCCC2,1.1,18
O=C1N/C(=N/N=C\c2ccccc2)S/C1=C\c1ccccc1,1.1,-14
O=C1NC(=S)NC(=O)C1=Cc1ccccc1OCc1ccccc1Cl,0.97,27
O=c1[nH]c(/C=C\c2ccccc2Cl)c([N+](=O)[O-])c(=O)[nH]1,0.9,-9
O=C(Nc1ccc2nn(-c3ccccc3)nc2c1)C(Cl)(Cl)Cl,0.69*,2

# High-throughput results from PubChem.
